# High-throughput results from PubChem.
# The full list was thinned out, with hits kept by preference.
# Giardia FBPA inh: Giardia lamblia aldolase inhibition; purified Giardia FBPA; 290,000 tested, 0.71% active; Potency, µM (series often up to 59.6 µM), inactives show at the highest dose activity, negative = inhibition, hits mostly inhibitors; A8B2U2; also: potency is read from the fitted curve at half-maximal effect; % is scaled to controls: 0 for no effect and ±100 for the full control effect; nearly all actives have a fitted effect of over 55% in size
# Target sequence (A8B2U2 whole entry, looked up): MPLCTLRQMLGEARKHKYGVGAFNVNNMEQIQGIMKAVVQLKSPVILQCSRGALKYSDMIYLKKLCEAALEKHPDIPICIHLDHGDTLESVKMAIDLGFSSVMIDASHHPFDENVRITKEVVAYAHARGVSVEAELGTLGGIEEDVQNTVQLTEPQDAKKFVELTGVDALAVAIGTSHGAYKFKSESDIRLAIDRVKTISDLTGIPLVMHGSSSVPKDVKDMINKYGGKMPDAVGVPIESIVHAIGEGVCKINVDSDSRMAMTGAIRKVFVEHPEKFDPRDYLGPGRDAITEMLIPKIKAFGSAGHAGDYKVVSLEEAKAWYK
#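 40 nM FBPA preincubated 10 min at RT with compound (up to 57.5 uM final), then substrate plus GAPDH/TPI/NAD/arsenate coupling and diaphorase/resazurin added. Fluorescence read after 20 min at RT, 525/598 nm.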
# Tb PYK inh: blocks Trypanosoma brucei pyruvate kinase | Q57TT1 | TbPYK enzyme, Kinase-Glo Plus ATP luminescence, 45 min | Potency, µM (doses to about 76.8 µM), for the others: top-dose activity, negative = inhibition, actives largely listed as inhibitors | 410,000 tested, 0.12% active | AID 624173; also: potency is read from the fitted curve at half-maximal effect; % is scaled to controls: 0 for no effect and ±100 for the full control effect; nearly all actives have a fitted effect of over 50% in size
#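 Quantitative HTS: titrated library compounds versus trypanosomal pyruvate kinase in TEA buffer (pH 7.2) containing KCl, MgCl2, BSA and Tween-20. Reactions were initiated with ADP, 130 uM final. Kinase-Glo Plus luminescence was read after 45 min at RT.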
# LmPK inh: blocks Leishmania mexicana pyruvate kinase activity; Q27686; purified LmPK, Kinase-Glo ATP luminescence, 1 h; Potency, µM (titrated, usually from 57.5 µM), without a hit: at the highest dose activity change, negative = inhibition, most hits filed as inhibitors; 290,000 tested, 0.37% active; also: potency is read from the fitted curve at half-maximal effect; % is scaled to controls: 0 for no effect and ±100 for the full control effect
#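 Kinase-Glo luminescence read after 1 h RT reaction of 0.1 nM LmPK with 0.5 mM PEP and 0.1 mM ADP. Activity scaled between uninhibited and enzyme-free controls.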
# Shiga toxin inh: blocks Shiga toxin action in Vero cells. Vero cells, Shiga toxin protein synthesis inhibition reporter. inhibition, % at 38.7 µM. 290,000 tested, 9.2% active. AID 2315; in the data active = inhibition mostly above about 28%, no sharp cut-off; inactive = mostly below about 43%; also: 0% is about no effect
# Sm TGR block: blocks Schistosoma mansoni thioredoxin glutathione reductase; Q962Y6; purified TGR, DTNB reduction, TNB absorbance 405 nm; Potency, µM (top dose mostly 114 µM), for the others: top-dose activity change, negative = inhibition, hits mostly inhibitors; 360,000 tested, 3% active; AID 485364; also: potency is read from the fitted curve at half-maximal effect; % is scaled to controls: 0 for no effect and ±100 for the full control effect; nearly all actives have a fitted effect of over 60% in size
#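 First, TGR (20 nM dispensed) and NADPH were mixed with compound. Second, a 15 min room-temperature incubation followed. Third, further NADPH and then DTNB were added to start the reaction. Finally, TNB absorbance was monitored kinetically.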
# CHX counter: affects cycloheximide protein synthesis inhibition readout, counter-screen | cell reporter, cycloheximide protein synthesis inhibition counterscreen | max response, % | 300,000 tested, 12% active | AID 2314; in the data active = max response mostly above about 13%, no sharp cut-off; inactive = mostly below about 14%; also: read at 38.3 µM for the half of the compounds with a filed dose; 0% is about no effect
# Active calls of the source: *; ? = inconclusive; . = not tested or not shown; [ ] = another dose, or the depositor's remark. Unless noted, calls follow the shape of the dose curve; as a rule, active = well fitted curve in the direction sought with a large enough effect; inconclusive = small, poorly fitted or top-dose-only effect, or another doubt; inactive = no such curve, though single readings can be large; an effect the other way counts as inactive or inconclusive.
SMILES,Giardia FBPA inh,Tb PYK inh,LmPK inh,Shiga toxin inh,Sm TGR block,CHX counter
COc1ccc(C)cc1NC(=O)Nc1ccc2c(c1)CCC2,.,-10%,-2%,29,-1%,24*
CCCCCCOc1ccc(N2C(=O)CC(N3CCC(C(=O)OCC)CC3)C2=O)cc1 (configuration not stated),6%,-4%,3%,13,4%,3
COC(=O)c1ccc(Nc2ncnc3c2cnn3C)cc1,.,-2%,.,.,-5%,.
CC(=O)c1ccc(S(=O)(=O)N(Cc2cc3cc4c(cc3[nH]c2=O)OCCO4)CC2CCCO2)cc1 (configuration not stated),-4%,-1%,-1%,93*,-1%,37*
CCCN1C(=O)c2ccc(C(=O)NC3=NCCS3)cc2C1=O,0%,-2%,-7%,41,3%,15*
CCOC(=O)N1CCC(NC(=O)c2ccc3c(Cl)c4c(nc3c2)CCCC4)CC1,1%,6%,0%,-13,-24%,-2
COC(=O)c1sc(N)c(C(=O)OC)c1Cn1ncc(Cl)c(Cl)c1=O,-10%,-12%,4%,14,0.32µM*,3
O=C(CCC1COc2ccccc2O1)Nc1ccc(Cl)cn1 (configuration not stated),-5%,-2%,1%,31*,-5%,14*
Cc1occc1-c1nnc(SCC(N)=O)o1,3%,-6%,-2%,35,-1%,14
Cc1cc(-c2ccco2)n2c(nc3ccccc32)c1C#N,3%,-21%,4%,-22,50µM*,-5
CCN(CC(=O)Nc1cccc(OC)c1)CC(=O)Nc1ccc(Br)c(C)c1,8%,6%,4%,3,32%,-3
C(=Nc1ccc(N2CCOCC2)cc1)c1c[nH]c2ccccc12,?,-15%,-2%,89*,-2%,42*
CCN(CC)S(=O)(=O)c1ccc(Cl)c(NC(=O)COC(=O)c2ccc([N+](=O)[O-])o2)c1,?,31%,-3%,-5,6.3µM*,6
CCOC(=O)C1OC1C(=O)N[C@@H](CC(C)C)C(=O)NCCC(C)C (some centres not stated),0%,.,.,-2,.,-5
COc1cccc(CN2CCN(Cc3ccccc3C(F)(F)F)CC2)c1,?,-3%,-1%,-8,6%,1
c1ccc(-n2nnc3ccccc32)nc1,4%,-4%,-16%,67*,0%,26*
N#Cc1ccc(C=NN2CCCCCC2)cc1,.,0%,.,.,.,.
CCCCS(=O)(=O)/C=C\C=C/S(=O)(=O)CCCC,9%,?,13%,-26,2.2µM*,-9
c1cn2c(Nc3ccc4c(c3)OCCO4)c(-c3ccc(N4CCOCC4)cc3)nc2cn1,-7%,7%,-8%,53*,3%,24*
CCNc1nc(NC(C)C)nc(OCCNS(=O)(=O)c2cc(C)ccc2C)n1,6%,-11%,1%,3,1%,-6
CCOC(=O)C1CCCN(C(=O)CSc2ccc(Br)cc2)C1 (configuration not stated),0%,?,4%,65*,10%,42*
O=C(c1cnn(-c2cccc(F)c2)c1-n1cccc1)N1CCN(c2ccccc2F)CC1,.,-4%[15.4 µM],.,.,10%,.
O=C(Nc1ccc2c(c1)OCCO2)c1ccc(Br)c(S(=O)(=O)N2CCOCC2)c1,-2%,2%,-5%,52*,12%,32*
CCCn1c(C)cc(C(=O)COC(=O)c2ccc[nH]c2=O)c1C,5%,-5%,-5%,45*,1%,29*
O=C(Nc1ccc(N2CCOCC2)cc1)c1cc(F)c(F)cc1Cl,2%,-3%,0%,56*,5%,35*
SMILES,Giardia FBPA inh,Tb PYK inh,LmPK inh,Shiga toxin inh,Sm TGR block,CHX counter
Cc1c(Cl)c(C(=O)NNC(=S)Nc2ccc(F)cc2)nn1C,10%,-26%,3%,179*,.,34*
O=C(NC1CCCCCC1)c1ccc(Br)o1,6%,5%,1%,38,1%,13
CC#CC#Cc1cccc(=O)o1,-1%,0%,-1%,61*,20µM*,25*
COc1cc(C(=O)N/N=C/c2sc(=O)n(-c3ccccc3)c2Cl)cc(OC)c1OC,0%,6%,4%,16,-1%,19*
CCOC(=O)C1CCN(C(=O)c2ccc(NC(=O)C3CCCO3)cc2)CC1 (configuration not stated),2%,3%,2%,25,1%,0
O=C(Nc1ccc(F)cc1)c1ccc(Cn2cnnn2)cc1,1%,8%,-11%,32,9%,16*
Fc1ccccc1CSc1nnc(-c2cnccn2)n1Cc1ccco1,0%,-20%,2%,24,-21%,16
Cc1ccc2nsnc2c1S(=O)(=O)Nc1cccc2nsnc12,?,-12%,2%,-9,45µM*,14
COc1ccc(NC(=O)COC(=O)CCSc2ccccc2)cc1,.,4%,.,.,.,.
CCOC(=O)/C(C#N)=C/c1cc2ccccc2nc1N1CCOCC1,-1%,-1%,0%,-12,41%,-3
O=C(Nc1cccc(NC(=O)c2cccs2)c1)c1ccc2c(c1)OCO2,-8%,1%,-15%,5,7%,11
COc1cc(-c2nnc(SCCOc3ccccc3)o2)cc(OC)c1OC,.,-4%,.,.,0%,.
CCn1c(O)c(C=NCc2ccccc2)sc1=S,-6%,-2%,-1%,33,0%,15
COc1ccc(C)cc1-n1nnnc1SCC1CCCO1 (configuration not stated),12%,-13%,5%,-3,0%,11
COCCCn1c(=S)[nH]c2c(sc3ccccc32)c1=O,?,-29%,5%,16,?,29*
O=C(c1nn2c(C(F)(F)F)cc(-c3cccs3)nc2c1Cl)N1CCCc2ccccc21,-6%,3%,-1%,80*,-17%,48*
COCOc1cccc(CN2CCC2(C)C(=O)Nc2ccc(C)c(O)c2)c1 (configuration not stated),.,3%,.,.,.,.
CN(Cc1ccco1)c1ccnc(-c2cccc(NS(C)(=O)=O)c2)n1,-7%,.,.,.,.,.
Cc1c(Cl)cccc1NC(=O)c1cc(C2CC2)on1,0%,4%,7%,102*,3%,35*
CN(C)c1cc(Nc2ccc(O)cc2)c([N+](=O)[O-])c2nonc12,-2%,1%,0%,12,0%,1
CCOC(=O)c1cnc2sc3c(n2c1=O)CCCC3,2%,-10%,-3%,92*,-1%,43*
COc1cc(CNC(=O)c2cc(-c3ccc(F)cc3C)n[nH]2)cc(OC)c1,.,-4%,.,.,.,.
